Bioassay records from PubChem BioAssay.
Pf Dd2 inh – Plasmodium falciparum Dd2 growth inhibition; Potency, µM (top dose mostly 28.9 µM), inactives show at the highest dose activity, negative = inhibition, most hits filed as inhibitors; AID 1347417; 4.3% of 120,000 active; P. falciparum Dd2 growth, SYBR Green, 72 h; active = well fitted inhibition curve with a large enough effect;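 also: plate controls were DMSO vehicle for no effect and reference drug for full effect; nearly all actives have a fitted effect of over 65% in size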
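Infected erythrocytes (Dd2, 0.3% parasitemia, 2.5% hematocrit final) are added to compound in RPMI-1640/Albumax II medium, grown 72 h at 37C in low oxygen, then lysed with saponin/Triton-X containing SYBR Green and read by fluorescence.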
An asterisk follows results filed as active; i = inactive; [ ] = another dose, or the depositor's remark. The entries come from a sample that favours hits as a whole. Potency is read from the fitted curve at half-maximal effect.

SMILES | Pf Dd2 inh
O=C(CC1CCc2ccccc21)N1CCCN(c2ncccn2)CC1 (configuration not stated) | 17%
CN1CC2(CCN(C(=O)c3ccccc3F)CC2)CC(c2ccccc2)C1=O (configuration not stated) | -11%
CCNC(=O)c1n[nH]c2c1CN(C(=O)c1cccc(OC(F)(F)F)c1)CC2 | 2%
COc1ccccc1C(=O)N1CCC(CCOc2ccc(C)cc2)C1 (configuration not stated) | -8%
CN(C)c1ccc(CNC(=O)C2CCN(Cc3cc4ccccc4n3Cc3ccccc3)CC2)cc1 | 11µM*
Cn1c(C(=O)NCc2ccoc2)nc2nc(-c3ccccc3)c(Cl)cc21 | -5%[44.1 µM]
O=S(=O)(c1ccccc1)N1CCC(n2cnnc2C2CC2)CC1 | 10%
c1cc(Cn2cccn2)cc(-c2cn(CC3CNCCO3)nn2)c1 (configuration not stated) | -6%
Cc1ccccc1C(=O)N(C)Cc1cccc(C(F)(F)F)c1 | 14µM*
COc1cc2c(cc1Oc1ccccc1)NC(=O)C21CCN(Cc2ccccn2)CC1 | -12%[44.1 µM]
COc1ccc(NC(=O)N2CCC3(CC2)SCC(=O)N3Cc2ccco2)c(OC)c1 | i
COc1cc2c(cc1OC1CCCC1)NC(=O)C21CCN(c2ccnc(C)n2)CC1 | 13µM*
COCCCNC(=O)C1CCN(Cc2cc3ccccc3n2Cc2ccccc2C)CC1 | -16%
CCC1(N2CCN(C(=O)COc3ccc(Cl)cc3C)CC2)CCN(C(=O)NC)C1 (configuration not stated) | -35%
COCc1nnc2n1CCC(NC(=O)CCn1cccn1)CC2 (configuration not stated) | 14%
COc1ccc(N2CCN(CC(O)COc3ccc(C)cc3C)CC2)cc1 (configuration not stated) | 1%
O=C(c1ccccc1)N1CCCCC1c1nc(-c2cccnn2)no1 (configuration not stated) | -4%
CCc1ccccc1NC(=O)Cn1c(=O)ccc2cc(S(=O)(=O)N3CCCC3)ccc21 | 10%
CSc1ccc(-c2ccc(=O)n3c2[C@@H]2C[C@@H](CN(S(=O)(=O)c4cccs4)C2)C3)cc1 | 8.9µM*
Cc1ccc(C(=O)NCCC(=O)N2CC[C@@](C)(O)[C@@H](O)C2)cc1 | 12%
COC(=O)[C@H](NC(=O)C1=C[C@@H](NC(=O)c2ccc(F)c(Cl)c2)[C@@H](O)[C@H](O)C1)C(C)C | -18%
CCOc1ccccc1C(=O)N1CCC(N2C(=O)CCC2C(=O)NC(C)C)CC1 (configuration not stated) | -9%
COc1ccc(OCC(O)Cn2c(=N)n(CCN3CCCCC3)c3ccccc32)cc1 (configuration not stated) | 7.9µM*
Cc1noc(C)c1C(=O)N1CCN(c2cccc(C=O)c2)C(=O)C1 | 3%
COc1cccc(C(=O)N2CCC(n3cc(-c4nc(C)no4)nn3)CC2)c1 | 49%
SMILES | Pf Dd2 inh
COc1cc2c(cc1Oc1ccccc1)NC(=O)C21CCN(c2ncc(F)cn2)CC1 | 4.5µM*
COc1ccc2[nH]c(C(=O)NCC(=O)N3CCCCCCNC(=O)CC3c3ccccc3)cc2c1 (configuration not stated) | 5µM*
COc1ccc(C(=O)N2CCC[C@H]2c2nc(-c3ccc(OC)c(OC)c3)no2)c(C)c1 | -16%
CC[C@H]1CN2CC[C@H]1C[C@@H]2CNC(=O)Nc1ccc(Br)cc1 | -19%[44.1 µM]
CN1C(=O)C2(CCN(S(=O)(=O)c3ccccc3)C2)c2ccccc21 (configuration not stated) | -21%[44.1 µM]
CCOC(=O)c1sc(NC(=O)C2CC(=O)N(c3n[nH]c4ccccc34)C2)nc1C (configuration not stated) | -21%
CCC(=O)N1CCc2cc(S(=O)(=O)CCC(=O)N3CCN(c4cccc(Cl)c4)CC3)ccc21 | -12%
O=C(O)CCC(=O)N1Cc2ccccc2CC2(CCCN2Cc2ccncc2)C1 (configuration not stated) | 4%
CC(C)c1nc2ccccc2n1CC(=O)N1CC[C@](C)(O)[C@@H](O)C1 | -7%
c1cc(-c2nc(C3CCOC3)nn2Cc2ccc3c(c2)OCO3)[nH]n1 (configuration not stated) | -12%
CCCCC(Sc1nc2cc3c(cc2c(=O)n1CCCC(=O)NCc1ccc(OC)cc1)OCO3)C(=O)OCC (configuration not stated) | 7.9µM*
CCc1nn(-c2ccc(OC)cc2)c(Oc2ccccc2F)c1CCC(=O)NCCOC | i
Cc1nc(-c2cccs2)cc([C@H]2CN3CC[C@H]2C[C@@H]3CNC(=O)c2ccc3c(c2)OCO3)n1 | 8.9µM*
CCCCn1c(NCc2ccc(OC)cc2O)nc2ccccc21 | 7.9µM*
COc1ccc(CN2CCCCCNC(=O)[C@@H]3CCC[C@@H]32)cc1Cn1ccnc1 | 8.9µM*
N[C@H]1CCN2C(=O)c3cc(-c4ccc5c(c4)OCO5)ccc3NC(=O)[C@H]12 | 0%[44.1 µM]
N#Cc1cccc(NC(=O)CCn2ccn3nc4c(c3c2=O)CCCC4)c1 | i
O=C(Cn1ccn2nc3c(c2c1=O)CCCC3)Nc1ccc(C(F)(F)F)cc1 | -11%
CC(C)CNc1ccc2nnc(-c3ccc(F)cn3)n2n1 | i
NC(=O)c1cccc(CN2CCCC23Cc2ccccc2NC3=O)c1 (configuration not stated) | -6%
O=C([C@H]1CNC[C@H](C(=O)N2CCN(c3ccncc3)CC2)C1)N1CCCC1 | 23%
COCCNC(=O)C[C@@H]1C[C@H]2O[C@H](CNC(=O)NC3CCC3)[C@@H](O)[C@H]2O1 | 29%[44.1 µM]
